Test results: PubChem BioAssay (NCATS)
Inconclusive results are not listed. Calls of active or inactive are those of the source. Calls follow the shape of the dose curve; as a rule, active = well fitted inhibition curve with a large enough effect; inconclusive = small, poorly fitted or top-dose-only effect; inactive = flat fitted curve, though single readings scatter.

Assays:
Test in all cases: qHTS profiling for inhibitors of Plasmodium falciparum proliferation (AID 504749); also: nearly all actives have a fitted effect of over 60% in size
Conditions in all cases: P. falciparum in erythrocytes, SYBR Green DNA, 72 h; series mostly up to 28.7 µM
CP291 = system: CP291
Method in brief: (§1)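 Each compound contacts P. falciparum-infected red blood cells for 72 h at 37 C; lysis buffer (Tris, EDTA, saponin, Triton X, SYBR Green I) is added and fluorescence measured next morning; values normalized to controls.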

CP297 = system: CP297
Method in brief: as §1

CP305 = system: CP305
Method in brief: as §1

CP315 = system: CP315
Method in brief: as §1

CP325 = system: CP325
Method in brief: as §1

CP329 = system: CP329
Method in brief: as §1

CP335 = system: CP335
Method in brief: as §1

DFO2036 = system: DFO2036
Method in brief: as §1

DIV30 = system: DIV30
Method in brief: as §1

Dd2 = system: Dd2
Method in brief: as §1

FAB9 = system: FAB9
Method in brief: as §1

HB3 = system: HB3
Method in brief: as §1

JCK = system: JCK
Method in brief: as §1

N140 = system: N140
Method in brief: as §1

DIV14 = system: DIV14
Method in brief: as §1

DIV17 = system: DIV17
Method in brief: as §1

ECU = system: ECU
Method in brief: as §1

ICS = system: ICS
Method in brief: as §1

P93_24 = system: P93_24
Method in brief: as §1

GB4 = system: GB4
Method in brief: as §1

Measured: Potency
Potency is read from the fitted curve at half-maximal effect.

CCOc1ccc(N=Nc2ccc(N)cc2N)cc1
not listed: DIV14 | DIV17 | ECU | ICS | P93_24 | GB4
inactive: all other assays above

CC(=O)Oc1c(C)cc(OCC(O)CNC(C)C)c(C)c1C (stereo not drawn)
not listed: GB4
inactive: all other assays above

Nc1c(N=Nc2ccc(-c3ccc(N=Nc4cc(S(=O)(=O)O)c5ccccc5c4N)cc3)cc2)cc(S(=O)(=O)O)c2ccccc12
not listed: JCK
inactive: all other assays above

CO[C@H](C(=O)[C@@H](O)[C@@H](C)O)C1Cc2cc3cc(O[C@H]4C[C@@H](O[C@H]5C[C@@H](O)[C@H](O)[C@@H](C)O5)[C@@H](O)[C@@H](C)O4)c(C)c(O)c3c(O)c2C(=O)[C@H]1O[C@H]1C[C@@H](O[C@H]2C[C@@H](O[C@H]3C[C@](C)(O)[C@H](O)[C@@H](C)O3)[C@H](O)[C@@H](C)O2)[C@H](O)[C@@H](C)O1 (stereo partly drawn)
active: CP291 1200 nM | CP297 2690 nM | CP305 757 nM | CP315 3380 nM | CP325 1690 nM | CP329 1690 nM | CP335 151 nM | DFO2036 112 nM | DIV14 601 nM | DIV17 675 nM | DIV30 2390 nM | Dd2 89.1 nM | ECU 126 nM | FAB9 562 nM | GB4 675 nM | HB3 100 nM | ICS 79.4 nM | N140 126 nM | P93_24 112 nM

Cc1ccccc1
inactive: all assays above

CN1C(=O)CN2CCc3ccccc3C2c2cc(Cl)ccc21 (stereo not drawn)
active: DIV17 6010 nM
not listed: DIV30 | N140 | DIV14 | ECU | ICS | P93_24 | GB4
inactive: all other assays above

CC1=C(/C=C/C(C)=C/C=C/C(C)=C/C=C/C=C(C)/C=C/C=C(C)/C=C/C2=C(C)C(=O)CCC2(C)C)C(C)(C)CCC1=O
not listed: DIV14
inactive: all other assays above

COC(=O)CCC(=O)CN
not listed: DIV14
inactive: all other assays above

CC(C)=O
inactive: all assays above

CCCCCCCC/C=C\CCCCCCCC(=O)O
not listed: ECU
inactive: all other assays above

CCCCC(CC)COC(=O)CC(C(=O)OCC(CC)CCCC)S(=O)(=O)O (stereo not drawn)
inactive: CP291 | CP297 | CP305 | CP315 | CP325 | CP329 | CP335 | DIV14 | DIV17 | DIV30 | GB4

COC(C(=O)C(O)C(C)O)C1Cc2cc3cc(OC4CC(OC5CC(O)C(O)C(C)O5)C(O)C(C)O4)c(C)c(O)c3c(O)c2C(=O)C1OC1CC(OC2CC(OC3CC(C)(O)C(O)C(C)O3)C(O)C(C)O2)C(O)C(C)O1 (stereo not drawn)
active: CP291 1690 nM | CP297 2390 nM | CP305 1510 nM | CP315 3790 nM | CP325 3010 nM | CP329 2130 nM | CP335 379 nM | DFO2036 141 nM | DIV14 1510 nM | DIV17 1510 nM | DIV30 3010 nM | Dd2 100 nM | ECU 178 nM | FAB9 1580 nM | GB4 1350 nM | HB3 100 nM | ICS 100 nM | N140 199 nM | P93_24 178 nM

O=S(=O)(O)O
inactive: all assays above

Oc1cc(O)c2c(c1)OC(c1ccc(O)c(O)c1)C(O)C2 (stereo not drawn)
not listed: CP335 | ECU | GB4
inactive: all other assays above
